For 29 compounds, Potency results are on record in PubChem BioAssay (NCATS).

Test [1] addresses Aldehyde dehydrogenase, mitochondrial (Homo sapiens) (UniProt P05091). Description: qHTS for Inhibitors of the Aldehyde Dehydrogenase Family (ALDH2) Primary screen (AID 2061308). Note: nearly all actives have a fitted effect of over 55% in size. On the technique in general: Quantitative high-throughput screening tests each substance at several concentrations.
The target in test [2] is Retinaldehyde dehydrogenase 3 (Homo sapiens) (UniProt P47895). The experiment in a line: qHTS for Inhibitors of the Aldehyde Dehydrogenase Family (ALDH1A3) Primary screen (AID 2061315).
Test [3] shares this target. The experiment in a line: qHTS for Inhibitors of the Aldehyde Dehydrogenase Family (ALDH1A3) Validation screen (AID 2061312). Note: nearly all actives have a fitted effect of over 45% in size.
The target of test [4] is Retinal dehydrogenase 2 (Homo sapiens) (UniProt O94788). Description: qHTS for Inhibitors of the Aldehyde Dehydrogenase Family (ALDH1A2) Confirmation screens (AID 2061314). Note: nearly all actives have a fitted effect of over 65% in size.
For test [5], the target named is Aldehyde dehydrogenase 1A1 (Homo sapiens) (UniProt P00352). The experiment in a line: qHTS for Inhibitors of the Aldehyde Dehydrogenase Family (ALDH1A1) Confirmatory screens (AID 2061316). Note: nearly all actives have a fitted effect of over 65% in size.
A short description of test [6]: BET inhibitor-based combinations targeting novel dependencies in MECOM-rearranged (r) AML: HNT-34 cell line (AID 2202234). Note: potency is the fitted concentration of half-maximal effect; nearly all actives have a fitted effect of over 35% in size. In short, it runs like this: (§1)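 First, 500 cells per well were seeded; next, drugs were pinned as 11-point doses; then plates sat 48 hr in the incubator; finally CellTiter-Glo was added and luminescence read, with AUC and Z-AUC computed.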
The nature of test [7]: BET inhibitor-based combinations targeting novel dependencies in MECOM-rearranged (r) AML: UCSD-AML1 cell line (AID 2202235). Note: potency is the fitted concentration of half-maximal effect; nearly all actives have a fitted effect of over 40% in size. Put shortly:
as §1

Test [8] in a line: BET inhibitor-based combinations targeting novel dependencies in MECOM-rearranged (r) AML: AML-191 cell line (AID 2202236; note: potency is the fitted concentration of half-maximal effect; nearly all actives have a fitted effect of over 35% in size). In short, it runs like this:
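Each compound was tested at eleven concentrations on cells seeded at 500/well. After two days' incubation, ATP-based luminescence reported viability; responses relative to DMSO and blank wells yielded AUC and cell-line-centred Z-AUC.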

Molecules are shown by their SMILES. Results filed as inconclusive are left out. Active and inactive are the calls of the source. Calls come from the whole dose curve; as a rule, active = well fitted curve in the direction sought with a large enough effect; inconclusive = small, poorly fitted or top-dose-only effect, or another doubt; inactive = no such curve, though single readings can be large; an effect the other way counts as inactive or inconclusive.

For the compound `CCc1nn2c(=O)c(F)c(N3CCNCC3)nc2s1`, the Potency result in test [1] and in test [2] was “inactive” throughout.
As to `Oc1ccc2c3c1O[C@H]1c4[nH]c5c(N=C=S)cccc5c4C[C@@]4(O)[C@@H](C2)N(CC2CC2)CC[C@]314`, the Potency result in test [1] and in test [2] was “inactive” each time.
For the compound `COC1CC(OC2CCC3(C=O)C(CCC4C3CCC3(C)C(C5=CC(=O)OC5)CCC43O)C2)OC(C)C1O` (stereo not given), the Potency result in test [1] was “inactive”.
Still for that read-out and setting: for `CC(=O)OCC(N)C(=O)c1ccccc1` (stereo not given) the value was “inactive”.
For `CCOc1ccc(CCNC(=O)c2cc3ncccc3n2Cc2cccc(C)c2)cc1OCC`, the Potency result in test [1] and in test [2] was “inactive” throughout.
As for `Cn1cc(P(=S)(c2ccccc2)c2ccccc2)c2ccccc21`, the Potency entry in test [1] and in test [2] was “inactive” in each case.
Consider `CCOc1ccc(CCNC(=O)c2cc3ccccc3n2Cc2ccccn2)cc1OCC`, for which the Potency entry in test [1] and in test [2] was “inactive” in each case.
As for `C[C@@H]1C[C@@H](O)[C@]2(O)O[C@@H]3C[C@@]4(C=O)C(CC[C@@H]5C4CC[C@]4(C)[C@@H](C6=CC(=O)OC6)CC[C@]54O)C[C@H]3O[C@@H]2O1` (stereo not given in full), in test [1], the Potency entry was “inactive”.
On to `CN(C(=O)C(c1ccccc1)c1ccccc1)[C@H](CN1CC[C@H](O)C1)c1ccccc1`, for which the Potency entry in test [1], in test [3] and in test [2] was “inactive” in each case.
Consider `C[C@H]1O[C@@H](O[C@H]2CC[C@]3(CO)C4CC[C@]5(C)[C@@H](C6=CC(=O)OC6)CC[C@]5(O)[C@@H]4CC[C@H]3C2)[C@H](O)[C@H](O)[C@@H]1O[C@@H]1O[C@H](CO)[C@@H](O)[C@H](O)[C@H]1O` (stereo not given in full), for which the Potency result in test [1], in test [4], in test [2] and in test [5] was “inactive” in each case.
Regarding `CC1=CC(=O)[C@@H](O)[C@]2(C)C3[C@@H](O)[C@@H]4OC(=O)[C@@H]([C@H]4C)[C@]3(C)C(=O)[C@H](O)[C@@H]12` (stereo not given in full), the Potency entry in test [1] is “inactive”.
Turning to `CCN1CCN(C(c2ccc(Cl)cc2)c2ccc(Cl)cc2)CC1`, the Potency entry in test [1] and in test [2] was “inactive” in each case.
Take `O=C1CN=C(c2cccc(Br)c2)c2oc3ccccc3c2N1`: the Potency entry in test [1], in test [3] and in test [2] was “inactive” throughout.
`COc1ccccc1CN[C@H]1C2CCN(CC2)[C@H]1C(c1ccccc1)c1ccccc1`: the Potency entry in test [1], in test [3] and in test [2] was “inactive” in each case.
On to `COC1CC(OC2CCC3(C)C(CCC4C3CCC3(C)C(C5=CC(=O)OC5)C(OC(C)=O)CC43O)C2)OC(C)C1OC1OC(CO)C(O)C(O)C1O` (stereo not given), for which the Potency result in test [1] is “inactive”.
Turning to `Cc1c(Cl)c(OCC(=O)N2CCN(C)CC2)nc2sc(C(=O)NC3CC3)c(N)c12`, the Potency entry in test [1], in test [3] and in test [2] was “inactive” each time.
Consider `COc1cccc(CNc2ccc(S(=O)(=O)Nc3nccs3)cc2)c1OC`, for which the Potency entry in test [1] and in test [2] was “inactive” in each case.
In the case of `Cc1c(Cl)cccc1S(=O)(=O)Nc1nc(CC(=O)N2CCN(C)CC2)cs1`, the Potency entry in test [1], in test [3] and in test [2] was “inactive” in each case.
For `C/C(=C\c1csc(C)n1)[C@@H]1C[C@@H]2O[C@@H]2CCC[C@H](C)[C@H](O)[C@@H](C)C(=O)C(C)(C)[C@@H](O)CC(=O)O1`, the Potency result in test [1], in test [3] and in test [2] was “inactive” throughout. Also, the Potency in test [6] was 23.5 nM (active); in test [7], 18.6 nM (active); in test [8] it was 23.5 nM (active).
Turning to `OC1(c2ccc(Cl)cc2)c2ccccc2C2=NCCN21` (stereo not given), the Potency entry in test [1], in test [3] and in test [2] was “inactive” throughout.
On to `CC(=O)OC[C@]12C[C@H](OC(=O)CC(C)C)C(C)=C[C@H]1O[C@@H]1[C@H](O)[C@@H](O)[C@@]2(C)[C@]12CO2`, for which the Potency result in test [1] and in test [2] was “inactive” each time.
With `Cn1ncnc1COc1nn2c(-c3c(F)cccc3F)nnc2cc1C1CCC1`, the Potency entry in test [1], in test [3] and in test [2] was “inactive” in each case.
Take `S=P(c1ccccc1)(c1ccccc1)c1c[nH]c2ccccc12`: the Potency result in test [1] and in test [2] was “inactive” throughout.
On to `COc1ccc(C(C)(C)C)cc1CN[C@H]1C2CCN(CC2)[C@H]1C(c1ccccc1)c1ccccc1`, for which the Potency result in test [1], in test [3] and in test [2] was “inactive” each time.
Take `C[C@@H]1C[C@@H](O)[C@]2(O)O[C@@H]3C[C@@]4(C=O)C(CC[C@@H]5C4CC[C@]4(C)[C@@](O)(C6=CC(=O)OC6)CC[C@]54O)C[C@H]3OC2O1` (stereo not given in full): the Potency entry in test [1] was “inactive”.
On to `COC1CC(O[C@H]2CC[C@]3(C)C4CC[C@]5(C)[C@@H](C6=CC(=O)OC6)[C@@H](OC(C)=O)C[C@]5(O)C4CC[C@@H]3C2)OC(C)C1O[C@@H]1O[C@H](CO)[C@@H](O)[C@H](O)[C@H]1O` (stereo not given in full), for which the Potency entry in test [1] is “inactive”.
Regarding `CO[C@H]1[C@@H](O)[C@@H](C)O[C@@H](O[C@@H]2C=C3C(OC(C)=O)CC4(O)C(CC[C@]5(C)[C@@H](C6=CC(=O)OC6)CC[C@]45O)[C@@]3(C)CC2)[C@@H]1O` (stereo not given in full), the Potency result in test [1] and in test [2] was “inactive” throughout.
For the compound `O=C1CN=C(c2ccccc2Cl)c2cc(Br)ccc2N1`, the Potency result in test [1], in test [3] and in test [2] was “inactive” throughout.
For the compound `C=C1C(=O)O[C@@H]2[C@H]3C(=C)[C@@H](O)C[C@H]3C(=C)C[C@@H](O)[C@@H]12`, in test [1], the Potency entry is “inactive”.
